Screening results deposited in PubChem BioAssay by Broad Institute.
HSF1 inhib = HSF1 inhibition | NIH3T3-HGL HSE-luciferase, MG132-induced, luminescence 8 h; active compounds read low | 0.77% of 300,000 active | activity change, negative = inhibition, % at 7.5 µM (by protocol) | AID 2098;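 active = more than half of replicate wells show activity change below -50%, luminescence cut by over half; inconclusive = some wells, but at most half, below -50%; inactive = no replicate well below -50%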;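 note: luciferase reports HSF-1 transcriptional activity via heat shock element; 0% = median of DMSO wells and -100% = zero luminescence signal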
HSF1 activator = increases HSF-1 driven luciferase reporter signal | NIH3T3-HGL HSF-1 luciferase reporter, MG132, 8 h; 100% = twice DMSO control signal | activation, % at 9 µM | 1.7% of 300,000 active;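 active = mean replicate activation of at least 50% with a set share of replicates each reaching 50%; inconclusive = only one of those two conditions met; inactive = mean below 50% and too few replicates reaching it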;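 note: 0% = median of the neutral control wells and 100% = twice that signal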
esBAF inh = inhibitors of esBAF chromatin remodeling in mouse ES cells. Bmi1-luciferase knock-in reporter, 24 h; 100% = twice the neutral-well signal. reporter increase, % at 12.5 µM. 2% of 350,000 active; in the data active = activation above about 40%; inconclusive = no clear call, values can overlap the other calls;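 note: 0% = median of the plate's neutral control wells and 100% = double that signal; a rise in the Bmi1 reporter signal indicates esBAF inhibition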
Vif inh = inhibitors of HIV Vif; 0.35% of 340,000 active; HEK293T cells, Vif self-association by quenched fluorescence, imaging, 24 h; inhibition, % at 7.49 µM; in the data active = inhibition above about 50%, passing the limit was not always enough; inconclusive = no clear call, values can overlap the other calls; inactive = below about 31%
An asterisk follows results filed as active; i = inactive; ? = inconclusive; · = not tested or not shown. Shown are actives, neighbours in structure and some others; about 3.4% of the full set was active somewhere.

SMILES | HSF1 inhib | HSF1 activator | esBAF inh | Vif inh
C/C(=N\N=C(c1ccccc1)c1ccccc1)c1cccs1 | 3.2 | 2.6 | 17.7 | -13.5
C[C@@H]1CN([C@H](C)CO)C(=O)Cc2cc(NS(=O)(=O)c3ccc(F)cc3)ccc2O[C@@H]1CN(C)C | · | · | -3.9 | ·
C/C(=N/NC(=O)c1cc2ccccc2cc1O)C1C(=O)c2ccccc2C1=O | -9.0 | 8.4 | 50.5* | 5.3
CCCC#Cc1cnc2c(c1)C(=O)N([C@H](C)CO)C[C@@H](C)[C@@H](CN(C)C(=O)NC1CCCC1)O2 | · | · | 3.3 | ·
O=C(Nc1cc(Cl)ccc1O)c1cc(-c2ccco2)on1 | -3.0 | -7.3 | 66.7* | -1.6
C/C(NC(=O)c1ccccc1F)=C1\C(=O)C[C@@H]2[C@H]1C2(C)C | 26.6 | 50.9* | ? | 3.2
COc1cc(/C=N/O)ccc1OCc1ccc(Cl)cc1 | 47.1 | 107.9* | · | ·
CCOc1ccc(CN(C)CC(O)COC(c2ccc(OC)cc2)c2ccc(OC)cc2)cc1 (configuration not stated) | 26.2 | 56.7* | · | -7.9
Cc1ccc(C(c2cc(Cl)c3cccnc3c2O)N2CCN(C)CC2)cc1 (configuration not stated) | -2.9 | 11.3 | -1.3 | 54.0*
O=C(C[n+]1cc(Br)cc2ccccc21)c1ccccc1 | 7.1 | 18.4 | 0.2 | 54.8*
Cc1cccc(C)c1NC(=O)c1cccnc1 | -66.9* | -75.6 | -4.1 | 3.1
Cc1nc(C(=O)NNC(=O)c2cccc(Cl)c2)c(C(F)(F)F)o1 | -71.4* | -76.9 | · | -2.2
CC(c1ccccc1)N1CCN(C(=O)CCl)CC1 (configuration not stated) | -94.0* | -93.8 | 1.2 | 1.1
Cc1ccccc1OCCn1c(=O)sc2ccccc21 | · | · | 63.4* | -0.2
CCOc1ccc2nc(SCC(=O)NNC(=O)c3ccco3)c(C)cc2c1 | 1.1 | 0.2 | -8.0 | -4.4
COc1cccc(CNc2ccc([N+](=O)[O-])cc2Cl)c1O | 72.2 | 97.2* | · | -4.1
CC(C)CC#Cc1cnc2c(c1)C(=O)N([C@H](C)CO)C[C@H](C)[C@@H](CN(C)Cc1ccc3c(c1)OCO3)O2 | · | · | -4.1 | ·
O=C(c1cc(COc2ccc(F)cc2Cl)on1)N1CCSCC1 | 33.3 | 83.9* | 77.7* | -0.9
CCSc1nsc(NC(=O)Nc2ccc(F)cc2F)n1 | 29.3 | ? | 15.6 | -12.0
CCOC(=O)c1cn(-c2c(Cl)cccc2Cl)c2cc(Cl)c([N+](=O)[O-])cc2c1=O | 56.3 | 103.7* | · | 2.5
C/C(=N/NC(=O)CNC(=O)c1ccccn1)c1ccc([N+](=O)[O-])cc1 | -81.2* | -85.4 | · | 2.0
O=S(=O)(Nc1ccccc1O)c1ccc(-c2ccccc2)cc1 | 58.9 | 65.3* | · | -16.8
O=C(Nc1nccs1)c1ccc(-c2ccccc2[N+](=O)[O-])o1 | 40.2 | 34.0 | 86.2* | -6.4
Cc1nc(-c2ccc(Cl)cc2)sc1C1(C)CC(c2ccc(Cl)cc2)=NO1 (configuration not stated) | -63.2* | -71.0 | 0.8 | 3.4
COc1ccc(NC(=O)Nc2cccc3c2O[C@H](CN(C)S(=O)(=O)c2ccc(Cl)cc2)[C@@H](C)CN([C@H](C)CO)C3=O)cc1 | · | · | 6.2 | ·
SMILES | HSF1 inhib | HSF1 activator | esBAF inh | Vif inh
O=C(Nc1ccncc1)Nc1cccc(Cl)c1 | 5.8 | 5.3 | 4.1 | ·
Cc1ccc2c(c1)COc1c3ccc(C(=O)NCC4CC4)cc3nn1-2 | 21.5 | 24.4 | 93.7* | ·
Cc1ccc(S(=O)(=O)N(C)C[C@H]2OCCCC[C@H](C)Oc3ccc(NC(=O)Nc4ccc5c(c4)OCO5)cc3C(=O)N([C@H](C)CO)C[C@H]2C)cc1 | · | · | 49.1* | ·
C[C@@H]1CN([C@@H](C)CO)C(=O)c2cc(NC(=O)C3CC3)ccc2O[C@@H]1CN(C)CC1CCCCC1 | · | · | -2.4 | ·
Clc1ccc(COn2c(-c3ccccc3)nc3ccccc32)cc1 | 6.5 | 15.9 | 1.8 | 6.4
Cc1cc(OCc2cc(C(=O)N(C)CCc3cnn(C)c3)no2)cc(C)c1Cl | 20.8 | 34.6 | 74.1* | -6.5
Cn1cc([N+](=O)[O-])c(C(=O)Nc2sc3c(c2C#N)CCC3)n1 | 169.7 | 189.9* | -25.6 | -1.0
O=C(CSCc1ccccc1Cl)Nc1ccc2c(c1)OCCO2 | 0.7 | -9.6 | -23.9 | -7.3
COc1ccc(CN(C)C[C@H]2OCCCC[C@H](C)Oc3ccc(NC(=O)c4ccncc4)cc3C(=O)N([C@@H](C)CO)C[C@H]2C)cc1 | · | · | 0.6 | ·
CO[C@H](CN(C)S(=O)(=O)c1cn(C)cn1)[C@@H](C)CN(C(=O)Nc1ccc(F)cc1)[C@@H](C)CO | · | · | -2.1 | ·
CC(=O)Nc1cccc(NC(=O)c2cc3ccccc3o2)c1 | 28.3 | 39.9 | · | -2.4
COc1ccc(CN2C[C@H](C)[C@@H](OC)CN(C)C(=O)c3ccc(NC(=O)c4nc5ccccc5s4)cc3OC[C@@H]2C)cc1 | · | · | 31.3 | ·
O=c1[nH]c(CSc2ncn[nH]2)nc2ccccc12 | -6.0 | 3.8 | -3.3 | 23.3
Cc1ccc(NC(=O)c2cc(-c3ccc(C)o3)nc3ccccc23)cc1 | -6.7 | 0.2 | 3.8 | -2.6
C[C@H](CO)N1C[C@H](C)[C@@H](CN(C)S(=O)(=O)c2cn(C)cn2)Oc2ccc(NC(=O)C3CCCCC3)cc2CC1=O | · | · | 2.5 | ·
NS(=O)(=O)c1ccc(NC(=O)COC(=O)C2(c3ccccc3F)CCCC2)cc1 | -57.2* | -66.3 | -0.3 | 5.4
CCn1cc(CN(C)C(=O)/C=C/c2ccc([N+](=O)[O-])cc2)c(C)n1 | 0.2 | -19.9 | -11.5 | -3.1
Clc1ccc(C2=NNC(=NCc3ccccc3)SC2)cc1 | 18.5 | 10.7 | · | -7.2
COc1ccc(CCc2nc(-c3ccc(-n4cccc4)cc3)no2)cc1 | 6.8 | 0.1 | -4.1 | -2.1
COc1cc(C)ccc1OCc1cc(C(=O)N2C[C@H]3CC[C@H]2C3)no1 | 2.7 | 3.2 | 13.1 | -1.8
Cc1cccc2c(=O)c(C(=O)NCCc3ccccc3)c[nH]c12 | 7.6 | -8.2 | 52.3* | -3.1
COc1cc(/C=C(\C#N)C(N)=O)ccc1OS(=O)(=O)c1ccc(C)cc1 | · | · | -5.4 | -14.0
O=[N+]([O-])c1ccc(/C=C/C2=NN(c3ccccc3)C(c3ccco3)C2)o1 (configuration not stated) | 5.3 | 5.9 | · | i
CC(=O)N(C)C[C@H]1Oc2ncc(-c3cncnc3)cc2C(=O)N([C@@H](C)CO)C[C@@H]1C | · | · | -2.3 | ·
O=C(Nc1cc(F)ccc1F)N1CCCCN2[C@@H](CO)[C@H](c3ccc(-c4cccnc4)cc3)[C@@H]2C1 | · | · | -7.8 | ·
SMILES | HSF1 inhib | HSF1 activator | esBAF inh | Vif inh
O=C(C[C@H]1C=C[C@H](NC(=O)c2ccc3c(c2)OCO3)[C@@H](CO)O1)NCc1ccc(F)cc1 | · | · | 4.4 | ·
CCCn1c(C)cc(C(=O)CN2C(=O)NC3(CCCCCC3)C2=O)c1C | · | · | 54.3* | -21.9
Cc1cc(NCCCn2ccnc2)n2nc(C)c(-c3ccccc3)c2n1 | 1.5 | 25.1 | 46.7* | -2.2
CC=Cc1ccc2n(c1=O)C[C@@H]1[C@@H](CO)[C@H](C(=O)NC3CCC3)N(C(=O)C3CCC3)[C@H]21 (mixture of isomers) | · | · | 1.4 | ·
C[C@H](CO)N1C[C@H](C)[C@@H](CN(C)Cc2ccncc2)OCCCC[C@H](C)Oc2ccc(NC(=O)Nc3ccc(F)cc3)cc2C1=O | · | · | -1.1 | ·
CCOC(=O)C(Cc1c[nH]c2ccccc12)NC(=O)c1ccccc1Br (configuration not stated) | -11.1 | 4.5 | 73.8* | -1.3
